PubChem BioAssay (Tox21)
Inconclusive results are not listed. Calls of active or inactive are those of the source. Calls come from the whole dose curve.

Legend:
[1] = target: Acetylcholinesterase (Homo sapiens) (UniProt P22303); test: Acetylcholinesterase (AChE) small molecule antagonists: colormetric cell-based qHTS assay (AID 1347395); settings: SH-SY5Y cells AChE activity, colorimetric (Ellman); series mostly up to 115 µM; note: nearly all actives have a fitted effect of over 30% in size
How it was run: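 AChE inhibition read colorimetrically via DTNB–thiocholine in SH-SY5Y cells. Compound 30 min, substrate 90 min, both 37 C.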

[2] = target: Acetylcholinesterase (Homo sapiens) (UniProt P22303); test: Acetylcholinesterase (AChE) small molecule antagonists: enzyme-based qHTS assay (AID 1347397); settings: Potency: AChE enzyme activity inhibition; outcome: AChE enzyme activity inhibition; series mostly up to 115 µM; note: nearly all actives have a fitted effect of over 55% in size
How it was run: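 Recombinant human AChE (50 mU/mL) preincubated with compound 30 min at room temperature; acetylthiocholine plus DTNB then added, and thiocholine formation read colorimetrically after 10 min at room temperature. DMSO served as vehicle control.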

[3] = target: Acetylcholinesterase (Homo sapiens) (UniProt P22303); test: Acetylcholinesterase (AChE) small molecule antagonists: fluorescence cell-based qHTS assay (AID 1347398); settings: SH-SY5Y cells; Potency: AChE activity; outcome: AChE activity; series mostly up to 115 µM; note: nearly all actives have a fitted effect of over 50% in size
How it was run: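 SH-SY5Y cells (2000/well), attached overnight, incubated with compound 30 min at 37 C. Acetylthiocholine plus Thiolite Green then added for 40 min at room temperature. Thiocholine fluorescence (Ex/Em 490/520 nm) reports cellular AChE activity.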

[4] = target: Acetylcholinesterase (Homo sapiens) (UniProt P22303); test: Acetylcholinesterase (AChE) small molecule antagonists: enzyme-based qHTS assay with human liver microsomes (AID 1347399); settings: Potency: qHTS inhibition; outcome: qHTS inhibition; series mostly up to 115 µM; note: nearly all actives have a fitted effect of over 60% in size
How it was run: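 Recombinant human AChE (50 mU/mL in the enzyme mix) and human liver microsomes (0.25 mg/mL final) were preincubated with compound and NADPH (0.25 mg/mL final) for 30 min at 37 C. Acetylthiocholine/DTNB was then added; thiocholine was read colorimetrically after 10 min at room temperature.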
% is set by controls: 0 for no effect and ±100 for the full control effect.

Chain of Acetylcholinesterase (Homo sapiens) (P22303 whole entry, looked up): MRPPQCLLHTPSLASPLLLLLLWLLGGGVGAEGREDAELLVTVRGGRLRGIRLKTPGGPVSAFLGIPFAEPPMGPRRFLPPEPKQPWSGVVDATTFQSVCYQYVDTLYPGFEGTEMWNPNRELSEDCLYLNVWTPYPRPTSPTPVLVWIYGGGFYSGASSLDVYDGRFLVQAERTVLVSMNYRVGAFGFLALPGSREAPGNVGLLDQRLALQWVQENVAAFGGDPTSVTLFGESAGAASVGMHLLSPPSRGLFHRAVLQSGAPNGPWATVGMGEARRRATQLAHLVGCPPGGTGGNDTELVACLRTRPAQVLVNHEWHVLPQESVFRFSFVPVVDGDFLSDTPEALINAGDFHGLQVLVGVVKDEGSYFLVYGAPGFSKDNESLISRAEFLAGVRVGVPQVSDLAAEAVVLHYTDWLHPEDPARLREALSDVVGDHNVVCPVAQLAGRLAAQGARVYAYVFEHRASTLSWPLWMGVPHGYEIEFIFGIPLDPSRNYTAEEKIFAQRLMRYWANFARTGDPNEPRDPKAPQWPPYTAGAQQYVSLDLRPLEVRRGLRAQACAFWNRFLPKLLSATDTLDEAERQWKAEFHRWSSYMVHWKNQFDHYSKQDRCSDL

CCCCc1ccc2nc(NC(=O)OC)[nH]c2c1
inactive: Potency [1] | Potency [2] | Potency [3] | Potency [4]

C[C@@H](O)[C@H]1C(=O)N2C(C(=O)O)=C(SCCN=CN)C[C@H]12
inactive: Potency [1] | Potency [2] | Potency [3] | Potency [4]

CCCCCCCCCCCCOC(C)=O
inactive: Potency [1] | Potency [2] | Potency [3] | Potency [4]

Cc1cc(C(C)(C)C)cc(C)c1CC1=NCCN1
inactive: Potency [1] | Potency [2] | Potency [3] | Potency [4]

Oc1cccc(Nc2ccccc2)c1
inactive: Potency [1] | Potency [2] | Potency [3] | Potency [4]

O=C(/C=C/c1ccccc1)OC/C=C/c1ccccc1
inactive: Potency [1] | Potency [2] | Potency [3] | Potency [4]

CCCCCc1ccc(Cl)cc1
inactive: Potency [1] | Potency [2] | Potency [3] | Potency [4]

C(=C\c1ccccc1)/c1ccccc1
inactive: Potency [1] | Potency [2] | Potency [3] | Potency [4]

COc1ccc2cc(CCC(C)=O)ccc2c1
inactive: Potency [1] | Potency [2] | Potency [3] | Potency [4]

O=C1c2ccccc2C(=O)C1(O)O
inactive: Potency [1] | Potency [2] | Potency [3] | Potency [4]

NC(Cc1ccc(Cl)cc1)C(=O)O (centres undefined)
inactive: activity, negative = inhibition [1] 1.17% [at 0.435 µM] | activity change, negative = inhibition [2] 0.0464% [at 0.435 µM] | activity change, negative = inhibition [3] 9.18% [at 0.439 µM] | activity change, negative = inhibition [4] -1.76% [at 0.435 µM]

CC(C)SCc1ccco1
inactive: Potency [1] | Potency [2] | Potency [3] | Potency [4]

O=C(O)Cc1ccc(OCCNC[C@H](O)c2ccccc2)cc1
inactive: Potency [1] | Potency [2] | Potency [3] | Potency [4]

CCC(C)C(=O)OCCc1ccccc1 (centres undefined)
inactive: Potency [1] | Potency [2] | Potency [3] | Potency [4]

C=CCOc1ccccc1OCC(O)CNC(C)C (centres undefined)
inactive: outcome [1] | outcome [2] | outcome [3] | outcome [4]

Cc1ccc(C=O)s1
inactive: Potency [1] | Potency [2] | Potency [3] | Potency [4]

NCC1CCCC(CN)C1 (centres undefined)
inactive: Potency [1] | Potency [2] | Potency [3] | Potency [4]

O=CCCc1ccccc1
inactive: Potency [1] | Potency [2] | Potency [3] | Potency [4]

Nc1ccc(C(=O)OCCCOC(=O)c2ccc(N)cc2)cc1
inactive: Potency [1] | Potency [2] | Potency [3] | Potency [4]

CCCCCC(C)OC(=O)COc1ccc(Cl)c2cccnc12 (centres undefined)
inactive: Potency [1] | Potency [2] | Potency [3] | Potency [4]

C=C1CCC2CC1C2(C)C (centres undefined)
inactive: Potency [1] | Potency [2] | Potency [3] | Potency [4]

CCCCCCCCCCCCCCCCN(C)C
inactive: activity, negative = inhibition [1] -4.82% [at 10.5 µM] | activity change, negative = inhibition [2] -0.395% [at 10.5 µM] | activity change, negative = inhibition [3] -5.81% [at 10.5 µM] | activity change, negative = inhibition [4] -0.307% [at 10.5 µM]

CCOC(OCC)C(=O)c1ccccc1
inactive: Potency [1] | Potency [2] | Potency [3] | Potency [4]

CC(=O)OC(C)(C)Cc1ccccc1
inactive: Potency [1] | Potency [2] | Potency [3] | Potency [4]

CC(C)(C)C1CCCCC1=O (centres undefined)
inactive: Potency [1] | Potency [2] | Potency [3] | Potency [4]

CC(C)=CCOc1ccc(/C=C/C(=O)c2ccc(OCC=C(C)C)cc2OCC(=O)O)cc1
inactive: Potency [1] | Potency [2] | Potency [3] | Potency [4]

Nc1nc(N)nc(-c2cc(Cl)ccc2Cl)n1
inactive: Potency [1] | Potency [2] | Potency [3] | Potency [4]

O=C(O)c1c2ccccc2cc2ccccc12
inactive: Potency [1] | Potency [2] | Potency [3] | Potency [4]

CC(C)=CCCC(C)C=O (centres undefined)
inactive: Potency [1] | Potency [2] | Potency [3] | Potency [4]

OCCCCCCO
inactive: Potency [1] | Potency [2] | Potency [3] | Potency [4]

CC(C)CCOC(=O)c1ccc(N(C)C)cc1
inactive: Potency [1] | Potency [2] | Potency [3] | Potency [4]

Cc1ccco1
inactive: Potency [1] | Potency [2] | Potency [3] | Potency [4]

CCCCC(CC)COP(=O)(O)O (centres undefined)
inactive: Potency [1] | Potency [2] | Potency [3] | Potency [4]

CO[Si](CCCNCCC[Si](OC)(OC)OC)(OC)OC
inactive: Potency [1] | Potency [2] | Potency [3] | Potency [4]

CC1CCc2c(N3CCC(O)CC3)c(F)cc3c(=O)c(C(=O)O)cn1c23 (centres undefined)
inactive: Potency [1] | Potency [2] | Potency [3] | Potency [4]

COc1ccc(COC=O)cc1
inactive: Potency [1] | Potency [2] | Potency [3] | Potency [4]

CCCC(=O)C(CC)Sc1ccoc1C (centres undefined)
inactive: Potency [1] | Potency [2] | Potency [3] | Potency [4]

CN(Cc1ccc(C(C)(C)C)cc1)Cc1cccc2ccccc12
inactive: Potency [1] | Potency [2] | Potency [3] | Potency [4]

CCCCCCCC[Si](OCC)(OCC)OCC
inactive: Potency [1] | Potency [2] | Potency [3] | Potency [4]

CCc1cccc(C)c1N(C(=O)C(=O)O)C(C)COC (centres undefined)
inactive: Potency [1] | Potency [2] | Potency [3] | Potency [4]

O=S(=O)(O)c1ccc(Nc2nc(Nc3ccc(/C=C/c4ccc(Nc5nc(Nc6ccc(S(=O)(=O)O)cc6)nc(N(CCO)CCO)n5)cc4S(=O)(=O)O)c(S(=O)(=O)O)c3)nc(N(CCO)CCO)n2)cc1
inactive: Potency [1] | Potency [2] | Potency [3] | Potency [4]
